The full ranking holds about 68,000 sequences; the median of “fluorescence intensity (a.u.)” is about 9,100, and the highest 2% start at about 16,000. Many of the other results were omitted from the sample, so the highest values are more common in it than they were.

The target in the experiment is OsWRKY34 (Oryza sativa, UniProt Q0JBA9 1-250). Description: protein-binding microarray (RPBM); PBS, 2% BSA, 51.3 ng/ul salmon testes DNA, 50 uM zinc acetate, 200 nM TF, 25 C, 1 h; high values mean tight binding. Conditions: protein: recombinant; tags: N-terminal polyhistidine and DsRed monomer fusion (pET32a); label: CyDye5-dUTP incorporated in the synthesized complementary strand; 3' TTTTT single-stranded linker to array surface; dsDNA, one strand shown. A digest of the protocol: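 Transcription factors were made in E. coli BL21-CodonPlus as N-terminal fusions to a polyhistidine tag and DsRed, then purified on Ni–NTA. After primer extension with Cy5-dUTP and blocking with 2% BSA, a custom Agilent array was exposed for 1 h at 25 °C to 200 nM protein in PBS, 2% BSA, salmon testes DNA and 50 µM zinc acetate. Washed arrays were scanned on an Axon 4000B, and the binding signal is per-feature fluorescence intensity in arbitrary units.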
Sequence of OsWRKY34 (Q0JBA9 entry or part of it): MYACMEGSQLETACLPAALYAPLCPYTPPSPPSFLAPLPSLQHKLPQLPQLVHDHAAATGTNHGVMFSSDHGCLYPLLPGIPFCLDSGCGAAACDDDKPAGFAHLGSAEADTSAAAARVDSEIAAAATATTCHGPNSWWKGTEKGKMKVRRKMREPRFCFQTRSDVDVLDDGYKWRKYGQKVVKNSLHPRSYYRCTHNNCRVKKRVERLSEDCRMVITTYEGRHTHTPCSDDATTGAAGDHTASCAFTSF
As for “GGAGGTGGTGGCGCTGCCTCGGGGCCCCTCGCCTGGGAGGCGGAGTCACCTAGTGCAG”, the binding signal is 9800 fluorescence intensity (a.u.). The figure for “CATGTCCAACGTTTGACCATTTGCCTTATTTAAAATTTTTCGGAGTCACCTAGTGCAG” is 9250 fluorescence intensity (a.u.). The result for “CCACGCTATCCCATGCGATTCGAGAAGGTTCCACACACACCGGAGTCACCTAGTGCAG” reads 8430 fluorescence intensity (a.u.); that for “CTTTTCCTGCTTGGTTCGTTACTCCTGTTTAATTATTATTCGGAGTCACCTAGTGCAG”, 14600 fluorescence intensity (a.u.); that for “CTAAAATTTCCTTATGTTTTCTTCTTCTTCTAGTTATGTGCGGAGTCACCTAGTGCAG”, 8800 fluorescence intensity (a.u.). The result for “GGGGTTTATTATTTTCCCGGGTTAAATTGCCACGTAAGCACGGAGTCACCTAGTGCAG” reads 10100 fluorescence intensity (a.u.). On to “AAACTGGGCCATATCGGTTGGTTTTTGCTCTCTACGTCTCCGGAGTCACCTAGTGCAG”, for which the binding signal is 9280 fluorescence intensity (a.u.). With “CCCACTATCATCCGTCATCCGTGCAACGCACGGGCATTATCGGAGTCACCTAGTGCAG”, the binding signal is 9340 fluorescence intensity (a.u.). The figure for “CTTTCCATGGTTTTTGCTCCCGCAGCCCGGGCCACTGCCCCGGAGTCACCTAGTGCAG” is 11600 fluorescence intensity (a.u.); for “CTCTATTCGTTTTTCATATTATAAGTCGTTTGACGTTTTTCGGAGTCACCTAGTGCAG” it is 9170 fluorescence intensity (a.u.). The figure for “CCCACACCACCTCGCCCAATTAAACCCTCACCCATTCTTTCGGAGTCACCTAGTGCAG” is 9140 fluorescence intensity (a.u.). With “TTGTTGCAGCCTCGCAGTAAGATTCCTTGTTTTTCTTAGCCGGAGTCACCTAGTGCAG”, the binding signal is 8620 fluorescence intensity (a.u.). Turning to “GGAGGAGGTGGAGGCGCTGCTGGTGGTGGAGGCCGTGGTGCGGAGTCACCTAGTGCAG”, the binding signal is 8020 fluorescence intensity (a.u.). The figure for “CGTTCGCGTTTCGGTTTGACCGCGCGTCTCGCCTAGATTTCGGAGTCACCTAGTGCAG” is 8650 fluorescence intensity (a.u.); for “TGATACCGTTGACTTTTCACATAACTTGGTCGTTCGTTTTCGGAGTCACCTAGTGCAG” it is 34100 fluorescence intensity (a.u.). The figure for “AAAAAGTCAACGGCGTCATATATTAAAATATGGAGAGAGTCGGAGTCACCTAGTGCAG” is 8150 fluorescence intensity (a.u.); for “AGTGTTGACCAGCTTTGACCACCTTACCCAACTCCTTGTGCGGAGTCACCTAGTGCAG” it is 17200 fluorescence intensity (a.u.). As for “CTGAGTGGCTGGGTGGGGTAGTGAAAAAAATCATCGCGCGCGGAGTCACCTAGTGCAG”, the binding signal is 18200 fluorescence intensity (a.u.). The figure for “ATGTTTGACACCGTTGATTTTTTAACACATGTTTGACCGTCGGAGTCACCTAGTGCAG” is 9910 fluorescence intensity (a.u.). For “TTATCAAATTCCGATCAAATCATTCCTCGTCGGCGTCCATCGGAGTCACCTAGTGCAG”, the binding signal was 8880 fluorescence intensity (a.u.). On to “CACACGCACGCTTCTCACGTACATATCGATCGCAAATATCCGGAGTCACCTAGTGCAG”, for which the binding signal was 8490 fluorescence intensity (a.u.).

Take “CATGCCAGGTGTTGGGCCTCATCGTCGGCCGCTTAGTATCCGGAGTCACCTAGTGCAG”: the binding signal was 8380 fluorescence intensity (a.u.). The result for “ACCATGTAACGAGTAATCTTTTGACCTGTGCCACGTCATCCGGAGTCACCTAGTGCAG” reads 9160 fluorescence intensity (a.u.); that for “GGAGGGGCGGCGATCGAGCAGAGCAGGGGAGGGAATCCTGCGGAGTCACCTAGTGCAG”, 8310 fluorescence intensity (a.u.); that for “AAATATTTGACGCCGTTGACTTTCTTAAACATGTTTAACTCGGAGTCACCTAGTGCAG”, 15700 fluorescence intensity (a.u.). For “TCATTTCTGTGTGTGTTTTGGAGGTGGGTGAGGGTCTGTTCGGAGTCACCTAGTGCAG”, the binding signal was 9920 fluorescence intensity (a.u.). For “TTTGGATTGGGTTTGGTGGTTGGGTGGGAGGGAGGGAGCTCGGAGTCACCTAGTGCAG”, the binding signal was 28600 fluorescence intensity (a.u.). Take “ATGGCCGCTGTCTTATGTCGTCTCGTTCAAATAAAATCTCCGGAGTCACCTAGTGCAG”: the binding signal was 8370 fluorescence intensity (a.u.).

As for “ATGCCCTGTTACCTGTGTGTGATTTCTTTGTGCTCCATAACGGAGTCACCTAGTGCAG”, the binding signal is 17600 fluorescence intensity (a.u.). As to “TTCTCCTATCTTCAACATTTGCTTTGTTACGTTTTTGACTCGGAGTCACCTAGTGCAG”, the binding signal is 9560 fluorescence intensity (a.u.). For the sequence “GGCCTGGAGCTCAGTCAAACAGTTTCAGCTCAGCTCTATCCGGAGTCACCTAGTGCAG”, the binding signal was 8520 fluorescence intensity (a.u.).

Consider “ATAAACATAAACTTCCAACATTTCCGTCACATCATTCTAACGGAGTCACCTAGTGCAG”, for which the binding signal was 8970 fluorescence intensity (a.u.). The figure for “CCGTTTCGAAATGTTTACACCGTTGACTTTTTAGCACATGCGGAGTCACCTAGTGCAG” is 30100 fluorescence intensity (a.u.). For “TTACATTTTAGGACATATATTTGGGGAGCTTCTTGGCTGTCGGAGTCACCTAGTGCAG”, the binding signal was 10800 fluorescence intensity (a.u.). In the case of “CGCTTCCTGTTGTGATTATGTAATCTTGTATTCTTGTTGACGGAGTCACCTAGTGCAG”, the binding signal was 11600 fluorescence intensity (a.u.). The result for “CATCCTTCTCCGCGGCCATTTCTTGGAGCAAATCTCATTTCGGAGTCACCTAGTGCAG” reads 8420 fluorescence intensity (a.u.).

Regarding “CGGATGGTCAAACGTTGGTCAAAAAGTCAACGGCGTCATACGGAGTCACCTAGTGCAG”, the binding signal was 19600 fluorescence intensity (a.u.). The figure for “TAGATAGGGGATGTATAGGACAAGAGAGAACACATGCATTCGGAGTCACCTAGTGCAG” is 8690 fluorescence intensity (a.u.); for “AAAGGAATGGCCCAAATAAACAAGTTTTTTCCTAAAATAACGGAGTCACCTAGTGCAG” it is 63000 fluorescence intensity (a.u.); for “CACTACTATCTGCCTCACCGTTAACCCTACCGAATAAATTCGGAGTCACCTAGTGCAG” it is 8880 fluorescence intensity (a.u.). For the sequence “ATGGTCAAACATGTGCTAAAAAGTCAACGGTGTCAAACATCGGAGTCACCTAGTGCAG”, the binding signal was 17700 fluorescence intensity (a.u.). In the case of “CCTGCCCGGTGTGCTGTGACTTGCCGTTATCGTCACCGTTCGGAGTCACCTAGTGCAG”, the binding signal was 10200 fluorescence intensity (a.u.). In the case of “GGTGGTTGGCGCGCGTTTTCTTGTGTGGTTTTTTGTGTCGCGGAGTCACCTAGTGCAG”, the binding signal was 14200 fluorescence intensity (a.u.). The result for “CCAGGAGGGTGAGCTTGATGCAGGGGCGGGTGCGGGCGAGCGGAGTCACCTAGTGCAG” reads 12500 fluorescence intensity (a.u.).

Turning to “GTCCTCGTTTTTTTTTTCCTTCTCTTTTTCTTTTCCTTTTCGGAGTCACCTAGTGCAG”, the binding signal was 9450 fluorescence intensity (a.u.). For the sequence “TCACCCACCTGTTGACTACCATCACCACTCCTCGTCTGGACGGAGTCACCTAGTGCAG”, the binding signal is 8590 fluorescence intensity (a.u.).

Source of the values: PMC7819943, “Rice protein-binding microarrays: a tool to detect cis-acting elements near promoter regions in rice”.
